# Compounds with a hit are over-represented: about 2% of the library has one in this group of screens.
# Mot1-301 SUMO: inhibitors of SUMOylation pathway: yeast Mot1-301 growth rescue; S. cerevisiae Mot1-301 growth rescue, ATP luminescence, 38.5C; percent above DMSO median, 100 means doubled; 320,000 tested, 1% active; growth rescue, % at 18.8 µM;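 active = every valid replicate shows activation above 250% relative to neutral control wells; inactive = the rest, any valid replicate at or below 250%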;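 also: OY570 slx delta 5 strain wells were the positive control but not used for scaling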
# MsrA inh: bovine MsrA inhibition; AID 651718; 360,000 tested, 0.75% active; inhibition, % at 15.5 µM; purified bovine MsrA, absorbance read-out; in the data active = inhibition above about 4.5%;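 also: 0% = vehicle wells with enzyme and 100% = reference inhibitor wells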
# PKA-R2B act: activates the human PKA-R2B holoenzyme complex; PKA-R2B holoenzyme dissociation, Cy5-IP20 fluorescence polarization; R2B truncated from residue 108, S112A mutant; 0% DMSO only, 100% 113 µM cGMP; activation, % at 11.4 µM; 340,000 tested, 0.079% active;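 active = activation above a cutoff set at the mean over all compounds plus 3 SD, cut at about 18% in these data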;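 also: higher means more holoenzyme dissociation and a rise in polarization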
# Target sequence (P31323 whole entry, looked up, other chains not shown, the tested form may be a part): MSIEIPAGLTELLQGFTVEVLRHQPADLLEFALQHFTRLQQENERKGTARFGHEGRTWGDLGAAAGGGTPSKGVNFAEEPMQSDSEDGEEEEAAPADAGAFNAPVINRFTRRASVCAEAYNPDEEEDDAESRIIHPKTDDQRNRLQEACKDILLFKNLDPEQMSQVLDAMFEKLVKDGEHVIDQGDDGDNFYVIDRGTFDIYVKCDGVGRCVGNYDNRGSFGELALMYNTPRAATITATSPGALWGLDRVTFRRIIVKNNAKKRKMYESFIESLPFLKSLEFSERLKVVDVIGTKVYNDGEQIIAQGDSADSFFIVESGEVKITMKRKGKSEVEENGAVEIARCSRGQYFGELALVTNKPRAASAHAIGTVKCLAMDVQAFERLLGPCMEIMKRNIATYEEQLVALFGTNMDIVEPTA
# PKA-R1A act: PKA-R1A complex activation | P00514+P68181 | PKA-R1A dissociation, Cy5-IP20 fluorescence polarization; scaled: DMSO 0%, 113 µM cGMP 100% | activation, % at 11.4 µM | 340,000 tested, 0.083% active;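 active = percent activation above the mean of all tested compounds plus 3 SD, cut at about 19% in these data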;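 also: higher means more PKAc released from R1A so a rise in polarization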
# MsrA act: bovine methionine sulfoxide reductase A activation; purified bovine MsrA, absorbance read-out; activation, % at 10.6 µM; 360,000 tested, 0.3% active; AID 602163; in the data active = activation above about 7.5%;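 also: 0% = vehicle and 100% = reference activator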
# Mot1 SUMO dose: SUMO pathway inhibitors in yeast Mot1-301 growth | S. cerevisiae Mot1-301 galactose growth, ATP luminescence, 24 h; -100 = growth of slx-deleted rescue strain | growth activity, percent, % at 42 µM | shares compounds with Mot1-301 SUMO | 2,300 tested, under 10 active;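 active = Signal drops as the depositor expects, and the fitted half-maximal dose is no more than ten times the top valid tested dose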;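 also: more negative values mean stronger growth rescue toward the control strain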
# * hit, by the source's call; nt = no result shown; + = active, no number.
SMILES,Mot1-301 SUMO,MsrA inh,PKA-R2B act,PKA-R1A act,MsrA act,Mot1 SUMO dose
O=Cc1ccc(/C=C2\c3ccccc3C(=O)N2c2ccccc2)o1,nt,1.6,nt,nt,nt,nt
COC(=O)c1ccccc1SC(CC(=O)c1ccccc1)c1ccc(F)cc1 (stereo unspecified),460.6*,-0.2,4.5,-0.6,-2.7,0.5
O=Nc1ccccn1,nt,0.4,nt,nt,nt,nt
Cc1nnc(N/N=C/c2c(Cl)cccc2Cl)n1N,-5.0,-0.2,-4.2,-1.0,5.7,nt
CCOc1ccc(/C=C/C(=O)c2c(O)cc(C)oc2=O)cc1,270.0,1.1,-3.6,-3.0,-4.5,nt
COc1ccc(OC)c(-n2c(O)cnc2Nc2nc(C)cc(C)n2)c1,-8.3,-0.5,1.3,9.3,-3.4,nt
Cc1ccc(Oc2cccc3c2S(=O)(=O)N([C@H](C)c2ccccc2)C[C@@H](COCc2ccccc2)O3)cc1,nt,0.0,nt,nt,nt,nt
Cc1oc2ccc(OCc3ccccc3F)cc2c1C(=O)O,4.4,0.3,-8.9,-1.5,-12.2,nt
Cc1cc(C)n(C(=O)c2ccccc2[N+](=O)[O-])n1,438.1*,1.7,-18.8,-3.9,-9.4,0.2
CCNc1ccc(S(=O)(=O)N(C)C)cc1NCC(=O)Nc1ccccc1Br,986.6*,-0.1,-6.6,-8.3,-1.5,0.0
Cn1c(CN2CCOCC2)nnc1SCC(=O)Nc1cc(Cl)ccc1Cl,611.5*,0.9,1.5,14.0,-1.1,1.7
Cc1cc(C)nc(-n2nc(C)cc2NC(=O)CNCc2ccccc2)n1,+,0.3,-5.8,-5.5,-7.3,1.0
CCOc1ccc(-c2nc(C#N)c(N3CCOCC3)o2)cc1,417.3*,1.9,-8.8,-1.3,-6.3,-0.8
Nc1[nH]c(C(=O)c2ccc(Br)cc2)c(-c2ccccn2)c1C(=O)NCCc1c[nH]c2ccccc12,nt,0.6,nt,nt,nt,nt
COc1ccc(NC(=O)C2CCN(S(=O)(=O)c3ccccc3)CC2)cc1,38.3,-0.3,-1.0,-0.3,-2.0,nt
CCCCn1c(SCC(=O)Nc2cc(C)on2)nnc1-c1ccco1,527.0*,1.1,-7.3,10.2,-2.9,0.5
COc1cc(NC(=O)c2cc(Cl)ccc2Cl)ccc1-c1cc2ccccc2oc1=O,405.8*,1.1,-0.7,-8.5,1.0,0.4
COc1ccc(OCC(=O)O/N=C(\N)Cc2ccc(Cl)cc2)cc1,+,-0.6,0.6,-10.2,-10.8,0.0
NS(=O)(=O)c1cccc(NC(=O)CSc2nnnn2-c2ccccc2)c1,375.0*,0.1,-3.0,-4.4,-6.3,-0.1
CCSc1nc(C2CC2)cc(-c2ccco2)c1C#N,-0.6,-0.3,-6.9,-1.2,-5.2,nt
O=C(NC1CCCCC1)C(c1ccncc1)N(Cc1ccc2c(c1)OCO2)C(=O)C(F)(F)F (stereo unspecified),576.7*,-1.2,2.2,4.1,-14.6,0.1
COc1cc(C(=O)C(=O)N2CCC(Cc3ccccc3)CC2)cc2ccccc12,nt,1.9,nt,nt,nt,nt
C[C@@H]1CN([C@@H](C)CO)C(=O)CCCn2cc(nn2)CO[C@H]1CN(C)C(=O)Nc1ccc(N2CCN(C)CC2)cc1,nt,2.1,nt,nt,nt,nt
CCOC(=O)C1=C(N)c2ccccc2CC1C1CCCC1 (stereo unspecified),552.2*,-0.7,-17.7,0.7,-1.7,0.1
CC(C)(C)C(=O)C(Cl)C(=O)Nc1ccccc1 (stereo unspecified),604.1*,-1.4,-9.7,-7.6,-6.8,-3.9
COC(=O)[C@]12C[C@H](CC(=O)N3CCSCC3)C(=O)N(Cc3ccc4c(c3)OCO4)C1=C[C@H](C(C)(C)C)O[C@@H]2C,nt,0.2,nt,nt,nt,nt
CN1C(=O)[C@@]2(O[C@H]3[C@H]4C=C[C@@H]([C@H]5C(=O)N(Cc6ccccc6)C(=O)[C@@H]45)N3C3=C2C(=O)CC3)c2ccccc21,nt,0.4,nt,nt,nt,nt
Cc1ccccc1NC(=O)COC(=O)C1C2CC3OC(=O)C1C3C2 (stereo unspecified),473.9*,2.2,-8.2,-0.5,-1.9,0.5
COCCNC(=O)C1CCCN(Cc2ccc(C#N)cc2)CC1 (stereo unspecified),nt,-1.0,nt,nt,-2.4,nt

# Bioassay records: PubChem, several laboratories
